# Test results: PubChem BioAssay (EPA / NIEHS)
# Activity calls are given as the source filed them. The calls were made as follows: active = hit-call score of the fitted dose curve at least 0.9, where 1 is the maximum; inactive = score below 0.9.
# Tests used:
# Settings in all cases: mRNA level, 48 h; actives raise or lower the signal
# [1] = read-out: ABC Transporter (ABCC3), ABCC3 (gene 8714); test: LTEA_HepaRG_ABCC3: Life Technologies and Expression Analysis (LTEA) Assay for ABC Transporter (ABCC3) using HepaRG (AID 2283462)
# How it was run: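 Differentiated HepaRG liver cells receive test chemicals at eight concentrations (max 100 uM) for 48 h. Expression of ABCC3 is quantified by qRT-PCR against ACTB, GAPDH and POLR2A, and activity is fitted in both directions against the DMSO control.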
# [2] = read-out: ABC Transporter (ABCB11), ABCB11 (gene 8647); test: LTEA_HepaRG_ABCB11: Life Technologies and Expression Analysis (LTEA) Assay for ABC Transporter (ABCB11) using HepaRG (AID 2283463)
# How it was run: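 ABCB11 transcript levels are read by Fluidigm TaqMan qRT-PCR after 48 h chemical treatment of human HepaRG cells. Concentrations span 100 uM downward in half-log steps with 0.5% DMSO; gain or loss is fitted against DMSO controls.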
# [3] = read-out: ABC Transporter (ABCC2), ABCC2 (gene 1244); test: LTEA_HepaRG_ABCC2: Life Technologies and Expression Analysis (LTEA) Assay for ABC Transporter (ABCC2) using HepaRG (AID 2283464)
# How it was run: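 Gene expression of ABCC2 was determined by qRT-PCR in HepaRG cells exposed 48 h to chemicals (highest 100 uM, half-log dilutions). Activity was fitted in both directions relative to 0.5% DMSO vehicle.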
# [4] = read-out: Broad substrate specificity ATP-binding cassette transporter ABCG2 (Homo sapiens) (UniProt Q9UNQ0); test: LTEA_HepaRG_ABCG2: Life Technologies and Expression Analysis (LTEA) Assay for ABC Transporter (ABCG2) using HepaRG (AID 2283465)
# How it was run: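 Read-out is ABCG2 mRNA induction or loss quantified by qRT-PCR after 48 h chemical treatment of human HepaRG cells, normalized to three housekeeping genes. Concentrations reached 100 uM top in half-log steps; fitting was bidirectional against 0.5% DMSO.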
# [5] = read-out: ATP-citrate lyase (ACLY), ACLY (gene 47); test: LTEA_HepaRG_ACLY: Life Technologies and Expression Analysis (LTEA) Assay for ATP-citrate lyase (ACLY) using HepaRG (AID 2283466)
# How it was run: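 HepaRG, 48 h exposure, 8-pt half-log dilutions (top 100 uM), 0.5% DMSO. Readout: ACLY mRNA, TaqMan qRT-PCR, housekeeping-normalized (ACTB/GAPDH/POLR2A). Bidirectional curve fit vs DMSO.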
# [6] = read-out: Peroxisomal acyl-coenzyme A oxidase 1 (ACOX1) gene, ACOX1 (gene 51); test: LTEA_HepaRG_ACOX1: Life Technologies and Expression Analysis (LTEA) Assay for Peroxisomal acyl-coenzyme A oxidase 1 (ACOX1) gene using HepaRG (AID 2283467)
# How it was run: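 Measured by qRT-PCR against three housekeeping genes: ACOX1 transcript change in human HepaRG cells after 48 h dosing. Concentrations ran up to 100 uM in half-log steps. Curves were fitted bidirectionally relative to 0.5% DMSO.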
# [7] = read-out: Alkaline Phosphatase, Placental (ALPP) gene, ALPP (gene 250); test: LTEA_HepaRG_ALPP: Life Technologies and Expression Analysis (LTEA) Assay for Alkaline Phosphatase, Placental (ALPP) gene using HepaRG (AID 2283468)
# How it was run: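 Expression of ALPP was quantified by qRT-PCR against three housekeeping genes in human HepaRG cultures treated for 48 h with an eight-point concentration series up to 100 uM. Activity in either direction was fitted relative to 0.5% DMSO.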
# [8] = read-out: Bcl-2 (BAD) gene, BAD (gene 572); test: LTEA_HepaRG_BAD: Life Technologies and Expression Analysis (LTEA) Assay for Bcl-2 (BAD) gene using HepaRG (AID 2283469)
# How it was run: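 BAD transcript change, measured by qRT-PCR against three housekeeping genes and fitted in both directions relative to 0.5% DMSO, after 48 h chemical treatment of human HepaRG liver cells at concentrations up to 100 uM.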
# [9] = read-out: Bcl-2 (BAX) gene, BAX (gene 581); test: LTEA_HepaRG_BAX: Life Technologies and Expression Analysis (LTEA) Assay for Bcl-2 (BAX) gene using HepaRG (AID 2283470)
# How it was run: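 HepaRG (human liver), 48 h exposure, duplicate wells. 8-pt curve, half-log from 100 uM, 0.5% DMSO. BAX transcript by TaqMan qRT-PCR; ACTB/GAPDH/POLR2A normalization; gain or loss vs DMSO baseline.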
# [10] = read-out: adenosine kinase (ADK) gene, ADK (gene 132); test: LTEA_HepaRG_ADK: Life Technologies and Expression Analysis (LTEA) Assay for adenosine kinase (ADK) gene using HepaRG (AID 2283471)
# How it was run: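 Following 48 h exposure of HepaRG cells in 0.5% DMSO (top concentration 100 uM, duplicate wells), ADK mRNA induction or suppression was measured by qRT-PCR, normalised to ACTB/GAPDH/POLR2A, and fitted bidirectionally relative to vehicle.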
# [11] = read-out: Alpha-fetoprotein (AFP) gene, AFP (gene 174); test: LTEA_HepaRG_AFP: Life Technologies and Expression Analysis (LTEA) Assay for Alpha-fetoprotein (AFP) gene using HepaRG (AID 2283472)
# How it was run: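 HepaRG, single lot; 48 h post-plating -> serum-free induction medium; cpd 8-pt, 100 uM top, half-log, 0.5% DMSO, duplicate, 48 h. RNA -> qRT-PCR AFP, norm ACTB/GAPDH/POLR2A. Bidirectional fit vs DMSO.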
# BCL2L11 (gene 10018) = test: LTEA_HepaRG_BCL2L11: Life Technologies and Expression Analysis (LTEA) Assay for Bcl-2 (BCL2L11) gene using HepaRG (AID 2283473)
# How it was run: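 Cells were plated, cultured 48 h, switched to serum-free induction medium, then dosed in duplicate for 48 h at eight half-log concentrations up to 100 uM. Lysates underwent RNA isolation and TaqMan qRT-PCR; gain or loss versus DMSO was fitted.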
# [12] = read-out: Apolipoprotein A-V (APOA5) gene, APOA5 (gene 116519); test: LTEA_HepaRG_APOA5: Life Technologies and Expression Analysis (LTEA) Assay for Apolipoprotein A-V (APOA5) gene using HepaRG (AID 2283474)
# How it was run: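 Human liver HepaRG cells are treated 48 h with test chemicals (100 uM top, half-log dilutions, 0.5% DMSO). APOA5 mRNA induction or loss is measured by qRT-PCR relative to vehicle.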
# [13] = read-out: Apoptosis regulator Bcl-2 (Homo sapiens) (UniProt P10415); test: LTEA_HepaRG_BCL2: Life Technologies and Expression Analysis (LTEA) Assay for Bcl-2 gene using HepaRG (AID 2283475)
# How it was run: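 HepaRG, plated 48 h then switched to serum-free induction medium; dosed 48 h, 8 conc. (max 100 uM, half-log steps), duplicate, 0.5% DMSO. Lysis in RLT, RNA isolated, TaqMan qRT-PCR for BCL2; ACTB/GAPDH/POLR2A normalisation; bidirectional fit vs DMSO.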
# [14] = read-out: Bcl-2 (BID) gene, BID (gene 637); test: LTEA_HepaRG_BID: Life Technologies and Expression Analysis (LTEA) Assay for Bcl-2 (BID) gene using HepaRG (AID 2283476)
# How it was run: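 Transcript levels of BID, measured by qRT-PCR and normalized to three housekeeping genes, were fitted bidirectionally against DMSO controls. Cells were HepaRG, dosed 48 h at up to 100 uM.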
# Caspase-3 (Homo sapiens) = Caspase-3 (Homo sapiens) (UniProt P42574); test: LTEA_HepaRG_CASP3: Life Technologies and Expression Analysis (LTEA) Assay for cysteine-aspartic acid protease (CASP3) using HepaRG (AID 2283477)
# How it was run: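 In HepaRG liver cells dosed for 48 h at up to 100 uM (eight-point, duplicate), CASP3 expression changes are scored by qRT-PCR. Activity is fitted in both directions with 0.5% DMSO as baseline.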
# [15] = read-out: Cytochrome P450 (CYP24A1), CYP24A1 (gene 1591); test: LTEA_HepaRG_CYP24A1: Life Technologies and Expression Analysis (LTEA) Assay for Cytochrome P450 (CYP24A1) using HepaRG (AID 2283478)
# How it was run: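 Human liver HepaRG cultures receive each chemical for 48 h across an eight-point half-log series topping at 100 uM in 0.5% DMSO. Induction or suppression of CYP24A1 mRNA is scored relative to vehicle after housekeeping-gene normalization.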
# [16] = read-out: Cytochrome P450 (CYP1A2), CYP1A2 (gene 1544); test: LTEA_HepaRG_CYP1A2: Life Technologies and Expression Analysis (LTEA) Assay for Cytochrome P450 (CYP1A2) using HepaRG (AID 2283479)
# How it was run: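 Assesses CYP1A2 mRNA in human HepaRG liver cells after 48 h chemical exposure at up to 100 uM. Values come from qRT-PCR with bidirectional curve fitting relative to DMSO.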
# [17] = read-out: cysteine-aspartic acid protease (CASP8), CASP8 (gene 841); test: LTEA_HepaRG_CASP8: Life Technologies and Expression Analysis (LTEA) Assay for cysteine-aspartic acid protease (CASP8) using HepaRG (AID 2283480)
# How it was run: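 HepaRG, 48 h exposure, duplicate wells; 8 conc, half-log from 100 uM, 0.5% DMSO. Serum-free induction medium. CASP8 mRNA by TaqMan qRT-PCR, norm. ACTB/GAPDH/POLR2A; gain/loss fitted vs DMSO.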
# [18] = read-out: growth arrest and DNA damage 45 (GADD45B), GADD45B (gene 4616); test: LTEA_HepaRG_GADD45B: Life Technologies and Expression Analysis (LTEA) Assay for growth arrest and DNA damage 45 (GADD45B) using HepaRG (AID 2283461)
# How it was run: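 Values are bidirectional concentration-response fits against 0.5% DMSO controls. Underlying data: qRT-PCR mRNA levels in human HepaRG liver cells treated 48 h in serum-free induction medium, eight concentrations topping at 100 uM.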
# Sequence of Broad substrate specificity ATP-binding cassette transporter ABCG2 (Homo sapiens) (Q9UNQ0 whole entry, looked up): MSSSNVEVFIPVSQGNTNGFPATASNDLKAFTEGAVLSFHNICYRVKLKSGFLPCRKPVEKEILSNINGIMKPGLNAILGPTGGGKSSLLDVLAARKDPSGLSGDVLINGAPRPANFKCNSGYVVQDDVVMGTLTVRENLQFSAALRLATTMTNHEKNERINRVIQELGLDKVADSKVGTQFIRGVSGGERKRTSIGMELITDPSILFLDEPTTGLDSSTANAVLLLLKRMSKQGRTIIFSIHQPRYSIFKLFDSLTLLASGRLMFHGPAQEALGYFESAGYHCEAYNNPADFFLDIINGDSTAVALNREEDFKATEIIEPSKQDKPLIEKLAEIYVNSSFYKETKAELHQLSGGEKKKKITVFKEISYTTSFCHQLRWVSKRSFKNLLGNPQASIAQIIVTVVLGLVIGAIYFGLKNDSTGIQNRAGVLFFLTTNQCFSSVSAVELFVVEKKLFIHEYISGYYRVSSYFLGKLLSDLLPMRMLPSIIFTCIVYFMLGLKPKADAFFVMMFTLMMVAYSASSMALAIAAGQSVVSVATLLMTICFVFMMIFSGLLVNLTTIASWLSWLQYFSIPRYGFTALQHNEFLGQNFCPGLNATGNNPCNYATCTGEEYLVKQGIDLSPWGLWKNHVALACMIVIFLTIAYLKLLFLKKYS
# Sequence of Caspase-3 (Homo sapiens) (P42574 whole entry, looked up): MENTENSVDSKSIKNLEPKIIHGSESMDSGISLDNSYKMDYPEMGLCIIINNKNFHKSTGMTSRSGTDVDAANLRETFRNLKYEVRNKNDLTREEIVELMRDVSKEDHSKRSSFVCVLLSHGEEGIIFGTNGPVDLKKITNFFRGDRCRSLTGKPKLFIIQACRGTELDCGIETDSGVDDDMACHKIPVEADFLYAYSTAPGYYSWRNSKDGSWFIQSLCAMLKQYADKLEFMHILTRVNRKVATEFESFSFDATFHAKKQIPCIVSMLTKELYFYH
# Sequence of Apoptosis regulator Bcl-2 (Homo sapiens) (P10415 whole entry, looked up): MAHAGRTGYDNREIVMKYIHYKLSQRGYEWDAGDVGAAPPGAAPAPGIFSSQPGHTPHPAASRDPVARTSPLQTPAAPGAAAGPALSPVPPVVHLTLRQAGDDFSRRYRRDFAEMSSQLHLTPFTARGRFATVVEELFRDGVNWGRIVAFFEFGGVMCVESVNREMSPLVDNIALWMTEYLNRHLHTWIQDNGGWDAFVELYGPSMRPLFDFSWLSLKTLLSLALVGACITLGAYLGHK
smiles,measurement,setting,value
Nc1ccc2c(c1)C(=O)c1ccccc1C2=O,outcome,[1],inactive
same,AC50,[2],4.81 µM (active)
same,outcome,[3],inactive
same,AC50,[4],10.4 µM (active)
same,outcome,[5],inactive
same,outcome,[6],inactive
same,outcome,[7],inactive
same,outcome,[8],inactive
same,AC50,[9],15 µM (active)
same,outcome,[10],inactive
same,AC50,[11],22.8 µM (active)
same,outcome,BCL2L11 (gene 10018),inactive
same,AC50,[12],5.42 µM (active)
same,outcome,[13],inactive
same,outcome,[14],inactive
same,outcome,Caspase-3 (Homo sapiens),inactive
same,outcome,[15],inactive
same,AC50,[16],4.96 µM (active)
same,outcome,[17],inactive
c1cc(-c2ccncc2)ccn1,outcome,[18],inactive
same,outcome,[1],inactive
same,outcome,[3],inactive
same,outcome,[4],inactive
same,outcome,[5],inactive
same,outcome,[6],inactive
same,outcome,[7],inactive
same,outcome,[8],inactive
same,outcome,[10],inactive
same,outcome,[11],inactive
same,outcome,BCL2L11 (gene 10018),inactive
same,outcome,[13],inactive
same,outcome,Caspase-3 (Homo sapiens),inactive
same,outcome,[15],inactive
same,AC50,[16],50 µM (active)
same,outcome,[17],inactive
COc1cc(-c2nc(NC(=O)c3cc4cc(C)cc(C)c4n3CC(=O)O)sc2CCC2CCCCC2)c(OC)cc1Cl,AC50,[18],2.18 µM (active)
same,outcome,[1],inactive
same,AC50,[2],7.37 µM (active)
same,AC50,[3],7.35 µM (active)
same,AC50,[4],24.5 µM (active)
same,AC50,[6],8.11 µM (active)
same,outcome,[7],inactive
same,outcome,[8],inactive
same,AC50,[10],15.6 µM (active)
same,AC50,[11],6.7 µM (active)
same,AC50,BCL2L11 (gene 10018),60.6 µM (active)
same,AC50,[13],20.1 µM (active)
same,AC50,[14],5.4 µM (active)
same,AC50,Caspase-3 (Homo sapiens),11 µM (active)
same,outcome,[15],inactive
same,AC50,[16],4.88 µM (active)
same,AC50,[17],11 µM (active)
CCCCCCC(=O)OCC,outcome,[1],inactive
same,outcome,[2],inactive
same,outcome,[3],inactive
same,outcome,[4],inactive
same,outcome,[5],inactive
same,outcome,[6],inactive
same,outcome,[7],inactive
same,outcome,[8],inactive
same,outcome,[9],inactive
same,outcome,[10],inactive
same,outcome,[11],inactive
same,outcome,BCL2L11 (gene 10018),inactive
same,outcome,[13],inactive
same,outcome,Caspase-3 (Homo sapiens),inactive
same,outcome,[15],inactive
same,AC50,[16],23 µM (active)
same,outcome,[17],inactive
